# Measurements taken from article PMC4336329 (PLoS ONE, 2015).
# Out of some 310,000 compounds screened, about 14,000 (4.5%) showed an effect of 50% or more. The effect is printed as a negative number. The sample holds strong results, similar compounds and a random draw of the others, so the mix is not that of the screen.
# Target: human ether-à-go-go-related gene (hERG) potassium channel (human, UniProt Q12809)
# Experiment: primary screen, population patch clamp on CHO cells stably expressing hERG; higher = less effect of the substance
# 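Note: peak tail current of the secondary pulse compared with the same well before compound.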
# human ether-à-go-go-related gene (hERG) potassium channel, sequence (Q12809 whole entry, looked up): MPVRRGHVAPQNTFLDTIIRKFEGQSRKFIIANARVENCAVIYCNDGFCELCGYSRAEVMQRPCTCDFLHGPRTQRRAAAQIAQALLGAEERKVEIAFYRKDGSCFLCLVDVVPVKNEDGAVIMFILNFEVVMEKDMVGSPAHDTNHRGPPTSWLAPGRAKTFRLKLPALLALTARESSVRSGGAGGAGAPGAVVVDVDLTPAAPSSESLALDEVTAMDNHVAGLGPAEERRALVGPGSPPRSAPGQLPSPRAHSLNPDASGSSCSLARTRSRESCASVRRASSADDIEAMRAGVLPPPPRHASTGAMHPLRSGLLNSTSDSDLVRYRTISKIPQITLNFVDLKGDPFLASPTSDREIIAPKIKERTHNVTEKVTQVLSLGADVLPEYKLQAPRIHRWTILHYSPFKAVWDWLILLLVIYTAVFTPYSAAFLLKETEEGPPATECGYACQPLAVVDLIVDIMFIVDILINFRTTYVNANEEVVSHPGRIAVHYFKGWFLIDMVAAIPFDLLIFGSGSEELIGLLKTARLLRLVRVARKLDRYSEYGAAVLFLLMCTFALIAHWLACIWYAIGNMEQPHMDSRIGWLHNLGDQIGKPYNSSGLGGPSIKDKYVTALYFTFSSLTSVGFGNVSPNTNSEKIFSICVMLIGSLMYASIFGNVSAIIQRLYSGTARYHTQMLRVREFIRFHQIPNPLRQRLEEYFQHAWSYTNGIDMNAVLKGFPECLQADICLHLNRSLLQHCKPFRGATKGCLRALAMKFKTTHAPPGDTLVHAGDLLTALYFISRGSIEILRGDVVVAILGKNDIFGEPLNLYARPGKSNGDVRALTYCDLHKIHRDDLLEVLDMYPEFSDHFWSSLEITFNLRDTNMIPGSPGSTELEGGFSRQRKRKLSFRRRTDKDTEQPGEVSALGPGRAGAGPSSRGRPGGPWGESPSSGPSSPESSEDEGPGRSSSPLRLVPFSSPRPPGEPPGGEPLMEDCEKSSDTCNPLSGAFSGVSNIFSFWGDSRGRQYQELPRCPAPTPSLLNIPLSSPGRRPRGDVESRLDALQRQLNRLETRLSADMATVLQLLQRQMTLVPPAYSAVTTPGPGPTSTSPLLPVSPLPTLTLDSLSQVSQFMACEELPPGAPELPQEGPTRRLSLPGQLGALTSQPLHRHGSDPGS
row,SMILES,"hERG current change (%, negative = inhibition) at 10uM [%]"
1,C/C(=N\NC(=S)NCC(C)(C)C)c1cc(F)cc(F)c1O,17.2
2,Cc1cc2cc(C(c3nnnn3C3CCCC3)N(Cc3cccnc3)Cc3ccco3)c(=O)[nH]c2cc1C (stereo not shown),-24.3
3,CC(Oc1ccc(Cl)cc1Cl)C(=O)NCCCn1ccnc1 (stereo not shown),-28
4,CCN1CCN(CC(O)COC(c2ccccc2)c2ccccc2C)CC1.O=C(O)C(=O)O (stereo not shown),-10.6
5,O=C(O)c1ccc(N/N=C/c2ccc(OC(=O)c3cccc(Cl)c3)cc2)cc1,-9.22
6,CC1=CSC2=NC(C(F)(F)F)(C(F)(F)F)NC(=O)N12,-1.5
7,CCOC(=O)c1[nH]c2ccc(OCC)cc2c1NC(=O)CN1CCN(c2ccccc2)CC1,17.9
8,CCn1cc(C(=O)NCC2CCCO2)c(=O)c2cc(S(=O)(=O)N3CCCCCC3)ccc21 (stereo not shown),-51.3
9,CCOc1ccc(NC(=O)C(CC(=O)O)Cc2ccc(Br)cc2)cc1 (stereo not shown),11.1
10,CC(C)N1C(=S)SC2CS(=O)(=O)C=C21 (stereo not shown),-5.07
11,Cc1ccc(S(=O)(=O)N(C)C)cc1NC(=O)C(C)N(C)CCOc1ccc(Cl)cc1 (stereo not shown),-26.7
12,N#Cc1nc(-c2ccc(F)cc2)oc1N1CCN(C(=O)c2ccco2)CC1,-75.2
13,O=C(CCNC(=O)c1ccc([N+](=O)[O-])cc1)NCCc1ccccc1,-27.8
14,Cc1ccc(Cn2nnc3c(=O)[nH]c(C4CCCN(S(=O)(=O)c5ccccc5F)C4)nc32)cc1 (stereo not shown),12.2
15,CCCN(CC#CC(O)(c1ccccc1)c1cccnc1)CCC (stereo not shown),-37.3
16,CC(C)(O)C#Cc1ccc(C(=O)N2CCN(c3ccc(F)cc3)CC2)cc1,-11.4
17,O=C(CCc1ccncc1)N1CCCC(Nc2ccc(F)cc2)C1 (stereo not shown),-13.9
18,Cn1c(=O)cc(OCCCC(=O)Nc2cccnc2)c2ccccc21,0.169
19,CCC(C)(C)n1nnnc1C(c1ccc(C)cc1)N1CCSCC1 (stereo not shown),-55.1
20,CC(C)CCNC(=O)[C@H](CSCc1ccccc1)N1Cc2ccccc2C1=O,-61
21,CN(C)C1=NCCN1CCC1CCCC1,1.87
22,Cc1ccc(OC(=O)c2cccc(S(=O)(=O)N3CCN(C)CC3)c2)c(Br)c1,-19.5

row,SMILES,"hERG current change (%, negative = inhibition) at 10uM [%]"
1,O=C(NCc1ccc2c(c1)OCO2)C1CC(=O)N(CCc2ccc(Cl)cc2)C1 (stereo not shown),-54.1
2,COc1ccc(OC)c(NC(=O)NCCc2cccc(Cl)c2)c1,10.1
3,CN1C(=O)OC(C)(CCc2ccccc2)C1(C)O (stereo not shown),11.5
4,O=C(Nc1ccccc1)c1cccc(S(=O)(=O)Oc2ccc([N+](=O)[O-])cc2)c1,-56.4
5,C(#Cc1ccccc1)C[N+]1(CC#Cc2ccccc2)CCCC1.[Br-],-55.5
6,COc1ccc(CNC(=O)CN(Cc2ccc(C)cc2)C(=O)c2csnn2)cc1,-36.1
7,COc1cc2c(cc1OC)CN(Cc1cc(=O)oc3cc(C)c(C)cc13)CC2,-37.6
8,Cc1cccc(N/C(N)=N/c2nc(C)cc(C)n2)c1,-28
9,CCN(Cc1ccncc1)C(=O)c1cc(COc2c(F)cccc2F)on1,-36
10,COc1ccccc1C1CC(c2ccccc2)=NN1C(=O)c1ccccc1 (stereo not shown),11.9
11,COc1ccc(/C(C)=N/NC(=O)CNC(=O)/C=C\c2ccccc2)c(OC)c1,-9.28
12,COc1cccc(/C=C2/Sc3ccc(C(=O)NCCN4CCCC4)cc3NC2=O)c1,-39.1
13,CC(C)Oc1cccc(C(=O)NC(=S)Nc2ccc3c4c(cccc24)CC3)c1,14.9
14,CN1CCN(C(=O)c2c(O)c3cccc4c3n(c2=O)CCC4)CC1.Cl,6.48
15,COc1ccc(NC(=S)N/C(=N/S(=O)(=O)c2ccc(C)cc2)c2ccccc2)cc1,21.2
16,O=C1NCCCc2nc(Oc3ccccc3)sc21,0.239
17,CCN1CCN(C(c2ccc(C(F)(F)F)cc2)c2ccc3cccnc3c2O)CC1 (stereo not shown),-25.3
18,CCC(C)n1c(SCC(=O)Nc2ccccc2C(F)(F)F)nc2ccsc2c1=O (stereo not shown),-14
19,O=C(Nc1nccs1)c1cc2sccc2n1Cc1ccc(Cl)cc1,-2.4
20,CCCn1c(NC(=O)c2ccccc2Br)nc2ccccc21,16.2
21,CC1CCCN(C(=O)c2ccc(Cl)c(S(=O)(=O)N3CCCCCC3)c2)C1 (stereo not shown),-76.3
